32 molecules from the supplement of paper PMC12632987 can be followed below.

This experiment has as its target T1, USP38, Q8NB14.
T1 chain: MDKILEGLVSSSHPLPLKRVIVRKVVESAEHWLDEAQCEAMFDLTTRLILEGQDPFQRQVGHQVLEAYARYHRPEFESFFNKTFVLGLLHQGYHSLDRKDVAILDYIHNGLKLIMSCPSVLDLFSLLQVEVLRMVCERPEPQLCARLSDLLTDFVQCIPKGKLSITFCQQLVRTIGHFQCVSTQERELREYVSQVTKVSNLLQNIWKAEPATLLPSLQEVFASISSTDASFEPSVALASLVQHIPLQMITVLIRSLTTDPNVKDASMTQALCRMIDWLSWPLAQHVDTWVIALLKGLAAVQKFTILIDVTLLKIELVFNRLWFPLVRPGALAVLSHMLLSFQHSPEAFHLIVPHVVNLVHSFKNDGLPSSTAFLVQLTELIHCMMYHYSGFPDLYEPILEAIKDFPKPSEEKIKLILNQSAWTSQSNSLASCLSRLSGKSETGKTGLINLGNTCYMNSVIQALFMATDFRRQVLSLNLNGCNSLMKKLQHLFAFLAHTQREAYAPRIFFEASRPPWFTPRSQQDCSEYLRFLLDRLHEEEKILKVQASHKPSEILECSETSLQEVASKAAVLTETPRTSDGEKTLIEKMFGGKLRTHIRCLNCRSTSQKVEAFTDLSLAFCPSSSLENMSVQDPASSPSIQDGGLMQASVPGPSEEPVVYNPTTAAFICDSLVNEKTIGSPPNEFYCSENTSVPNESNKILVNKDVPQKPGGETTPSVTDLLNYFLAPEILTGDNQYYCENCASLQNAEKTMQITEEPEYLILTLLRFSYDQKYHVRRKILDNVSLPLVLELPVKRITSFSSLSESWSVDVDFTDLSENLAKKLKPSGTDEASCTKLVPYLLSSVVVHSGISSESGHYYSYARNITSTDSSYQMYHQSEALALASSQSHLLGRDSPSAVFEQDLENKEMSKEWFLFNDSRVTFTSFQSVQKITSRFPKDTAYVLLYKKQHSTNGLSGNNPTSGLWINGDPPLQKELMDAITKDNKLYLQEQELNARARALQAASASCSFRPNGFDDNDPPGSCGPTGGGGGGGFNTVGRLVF
In words: median log2 fold change of GCK-ALFA target abundance (FLAG IP / Myc IP barcode read proportion) (log2 ratio); each designed protein is fused to an ALFA-tag nanobody in HEK293 cells to bring the named protein to FLAG-tagged glucokinase (GCK); Myc marks an untargeted standard; higher = target protein stabilised (more abundant). Particulars: target protein: 3xFLAG-MCP-GCK-ALFA reporter; HEK293 landing pad (RPLP). The gist of the method: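 The readout is target abundance, the per-binder median log2 ratio of FLAG to Myc barcode read proportions. It came from HEK293 landing-pad cells carrying a recombined ALFA-nanobody-fused binder library, induced with 2 μg mL^−1 doxycycline and transfected with a plasmid for a FLAG-tagged target and a Myc-tagged standard. After 48 h, lysates were immunoprecipitated with anti-FLAG and anti-Myc, and circular RNA barcodes were reverse transcribed, amplified and sequenced. Each barcode needed a proportion of at least 10^−7 in both replicates and each binder at least 3 barcodes per replicate, a pseudocount of 10^−6 was added, and the replicates were pooled.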

B1: usp_38_diff_out_2_61_508 (protein)
chain: SEELEEKLEEVRRLLEEARRLIEELRRRLDTADEATLRALLREAESVLNEAIDLLIEVYNEAHELGDEETLEKADELWDELGRVAAELRRAREEFTDRVR
As to B1, the “median log2 fold change” value is -0.394.

B2: usp_38_diff_out_2_35_491 (protein)
chain: AAAEAARREEIRRRIDEMVDEANELTAETLEKLAEADAPDEKFEELFEAYDELMRLLARTYRLIREGAPLEEIERALEEAERKLEEFKKLAEELKKEAEE
As to B2, the “median log2 fold change” value amounted to 0.305.

B3: usp_38_diff_out_3_136_524 (protein)
chain: ATAAAKAQIKALEATAKALKEDSLKLVKELLEDPNVTPEDLESLKKIVLSSFDDLIAEVKAIKAAHPEVAAEADKAIKAIEEYKKEVEKAFNEAIAKKKA
As to B3, the “median log2 fold change” value is -0.221.

B4: usp_38_diff_out_2_35_490 (protein)
chain: MEEEEAFRKKVKEELDKMQDEAHEATTETLELLAEADAPLERFDELMRKYDEFMEAAAKTYKLIEEGASKEEIEKALKEAREKYKEFMEFAEKLKKEVAA
B4: the “median log2 fold change” value was determined as 0.00989.

B5: usp_38_diff_out_2_35_489 (protein)
chain: SEEEEEFRREARERLDKLADEVNDTTRETLEALAEADAPLEEIERVLEESDKAFKAIAEAYRLIREGASREEIEEALKKAEEKVKEFKKYAEEVLKRLKE
On to B5, for which the “median log2 fold change” value worked out at 0.192.

B6: usp_38_diff_out_2_35_492 (protein)
chain: SEEEEKAREEARKEIDELTDELNKTTSETLEALAEADAPLEKFDELMAKYSEAARALAATYKLIQEGAPLEEIEKALKEAKEAVEAFKKFAEELLKEAKA
Take B6: the “median log2 fold change” value came to 0.112.

B7: usp_38_diff_out_3_124_517 (protein)
chain: SRADELAAEARATLAELNATLAELEAALDTDLERARELAARADELLARLSGLLLELRDLAREDPRYRPTLKELEAEANAAIDRYTELMTRLFEKEAEAAA
With B7, the “median log2 fold change” value was -0.553.

B8: usp_38_diff_out_3_124_515 (protein)
chain: AEAEALLAELEELLERAEELIERAEEELDGDLERLRELLEELDEVLDELSAVFMRLHELAAEDPSHRPLLKEARKRSNEVITRATEVRLRALERLAEAAE
Turning to B8, the “median log2 fold change” value came out at 0.0853.

B9: usp_38_diff_out_2_61_510 (protein)
chain: NKELEKMIKEIEAKIKEAKALVDELEAGLDTLDEETLEALLAEARAVLDEAIDLLVKAYELAHELDDKEALERLDKLWDELGEVAARLREARERFTRRRR
Turning to B9, the “median log2 fold change” value was 0.4.

B10: usp_38_diff_out_3_136_525 (protein)
chain: SVAEAREQIKALEATAKALKESMLKLVEELLKDPNVTPEDLRELKEIVLDSFEDIKAEVEKIKKAHPEVKAEADAAIKKIEAYKKEVEAAFDAAIAAKEA
As for B10, the “median log2 fold change” value is -0.268.

B11: usp_38_diff_out_2_113_472 (protein)
chain: DPEEKKKEAELYKDIITEGADQLLELAKKGKLTPDRTAVMTAGIVHAAEVAYELDPSVKPTIEEVIKKLEEVYELVKDKNPEVAKIIEEAIKKLKEILKK
Turning to B11, the “median log2 fold change” value stood at 0.269.

B12: usp_38_diff_out_3_136_519 (protein)
chain: STEEVKEEIKRLEATAESMKESTLKLIEELSKDPNVTPEDVEELKKVVLSAFQDLKDDVKALKEAHPEVKEEADKAEAKIEAYKAEVEAAFDALIAEKKA
As to B12, the “median log2 fold change” value was determined as 0.188.

B13: usp_38_diff_out_2_35_493 (protein)
chain: SMEERREREERLKEIGARIDEAHELTREALELLAEIDAPQERFDRLFATYDAAMRALTAEARAVREGAPQEEIDRLRAEAEAALAELKALLAEARKLAAE
Take B13: the “median log2 fold change” value is -0.077.

B14: usp_38_diff_out_3_136_522 (protein)
chain: SVAAVKAEIERLKATADEMKKSTLRLIAELSKDPNVTPEDVESLKKVVLDSYQDLKDDVKALKAANPEVAAQADAALAAIDANAAEVKAAFDALLKEKKA
On to B14, for which the “median log2 fold change” value is -0.0509.

B15: usp_38_diff_out_3_124_513 (protein)
chain: AEAEKLAKELDKALKELEKLIKEAEKELDKDPEKLKKLLEEADETLDRAAGLYMQLHELAAEDPSTRPLLKKAREKANKVIDRYTEVRTKALERLAELEE
Consider B15, for which the “median log2 fold change” value is -0.564.

B16: usp_38_diff_out_3_136_526 (protein)
chain: SVAAVKAQIKALEATARALKEDMLKLVEELLKDPNVTPEDLESLKKIVLDSFDDIIKEVEELAKKYPEVKEEAEKAIKKIEEYRDEVKKAFDEAIKEKKA
Consider B16, for which the “median log2 fold change” value was determined as 0.0442.

B17: usp_38_diff_out_3_65_529 (protein)
chain: KVEEEIKKAKKYLEEARKIIEELKEKVKTDPTITEEEVNEMLDEAADLIVKAGEALRKARKLNPDEEQKKEIEKLEKELDELIDEYTEAGREAFLAVGER
On to B17, for which the “median log2 fold change” value was 0.0941.

B18: usp_38_diff_out_2_141_476 (protein)
chain: SEADELFREAFEREARAVAEEARKLIPKRLAIAERLAARGDLASLEERRTRVRAQAGAFRAMAEELEEMGGRPEVIELLRATAAELEEAAARIEELIAKL
In the case of B18, the “median log2 fold change” value was -0.698.

B19: usp_38_diff_out_3_136_527 (protein)
chain: ATAAVRARIRALEETARELKRSSLRLVEELLKDPNVTPEDLEELRKIVLDSFRDLEEEVRRLAAAEPAVAEEARRAEEEIRRYREEVERAFEEAIAAKKA
As for B19, the “median log2 fold change” value was -0.205.

B20: usp_38_diff_out_2_113_474 (protein)
chain: DPEERRKEAELYRDIILEGAEQLLRLAKAGRLTPDRTKVMLGGIVHAAEEAYELDPSVKPTIEEVIKKLEEVYELVKDKNPEVAAEIKEAIEKLKEILKK
Turning to B20, the “median log2 fold change” value is -0.0131.

B21: usp_38_diff_out_3_124_518 (protein)
chain: SEAEELVAKAKELLEKLTKVLEEAEKALDKDLEKAEKLLKEADELLTELSAALLRLRDLAMADPSWRPALKEIEAKANEVIDKYTEVATKFFEKKAEAQE
As for B21, the “median log2 fold change” value is -0.761.

B22: usp_38_diff_out_2_35_494 (protein)
chain: SSAERAAREALLAEIDAKIDEAVALTREALELLAEINAPEEEFDELFKTYDAAMTALTTAARLVREGAPQEEIEKAKAKAEAALAKLKALLEEAKKRAKE
Regarding B22, the “median log2 fold change” value was -0.0997.

B23: usp_38_diff_out_3_65_530 (protein)
chain: KVEEKLKEAEEHLEKAEELVEELRRLTEEDPTLTADEVVEMLDKIDDELVAAGKAIEEAKKLNPTPEQKKKIEELEKRLDELIDRRIEAAEEAFLRVGEA
For the molecule B23, the “median log2 fold change” value is 0.137.

B24: usp_38_diff_out_3_124_516 (protein)
chain: MKAEKLYEELKKLLKEIEKLIKEAKKELNKDLEELKKLLKELDKKLDELSKVFMELHELAAEDPRYRPLLKEARKESNKVITEATKVKLEALERLAEEEE
For the molecule B24, the “median log2 fold change” value amounted to 0.0275.

B25: usp_38_diff_out_2_113_475 (protein)
chain: DPEVREEIREAALSNLLSSLEELLKIAKENRRSEETMRMMVRGVIEAALELIRELNLPEEDVKKILELLEEVRKALAEKNPELAKLAQEGIEELRKAAEE
With B25, the “median log2 fold change” value is 0.205.

B26: usp_38_diff_out_2_61_509 (protein)
chain: SEELKKKAEEIEKLLREARELIAEARAGLDTRDPAELRALLREAERVLDEAIDLLVEFYEEAVEAGDEEALKKADELWDELGRAAKELRELRERLTERVR
For B26, the “median log2 fold change” value turned out to be 0.28.

B27: usp_38_diff_out_2_61_511 (protein)
chain: NKELEEQIKEIKKLIEEAKKLVEELEALLDTADEATLEKLLEEAEKVLNKAIDLLVQAFEQAHEAGDEEALKQLDELWDELGKVAARLREARERLTRRRR
Consider B27, for which the “median log2 fold change” value was determined as 0.412.

B28: usp_38_diff_out_3_65_528 (protein)
chain: GVEELLARAEEALRRLEEVIREAEEALKRAEELSAEELDELIRRATRVALEAERIRRELRRAGDSPEIRAAIARLEEAIERLNEVIERLTEALTAKLIAE
Turning to B28, the “median log2 fold change” value was 0.193.

B29: usp_38_diff_out_2_61_507 (protein)
chain: SAELQAQAERIEALLAQAEALIAELEAQLDTADEATLRALLAEAQAVLDEAIDLLVELYLRAHEAGDEEALAQADALWDRLGAVAARLRRAREALTDRLS
Regarding B29, the “median log2 fold change” value is -0.299.

B30: usp_38_diff_out_2_61_512 (protein)
chain: SEELEEKAKKIKELIEEAKKLVEEIEKELDTADLAELEKKLKEAEEVINKAIDELEELYKKAVLLGDEEAIKKANELWDELGEVAARYNEVRRRLTERKL
In the case of B30, the “median log2 fold change” value is 0.151.

B31: usp_38_diff_out_3_124_514 (protein)
chain: SRAEALFAKLKELLAKAEELIKKAEEELDKNLEELKKLLEELDKVMDEASRVFMELHELAAEDPAHRPLLKEARAASNKVVTRYTEVVLKALERLAEAEE
On to B31, for which the “median log2 fold change” value is -0.179.

B32: usp_38_diff_out_3_136_523 (protein)
chain: MLEEVRERVRRLEETAVSLKESMLKLIEELKKDPNVTPEDVEELRKVVLDAFDSLKAEVKEIQERYPEVKEEAEKALETIEKKKKEVDKAFEELIKEKKA
For B32, the “median log2 fold change” value is -0.217.
